From PubChem BioAssay AID1159580 (chemical genetic matrix, 2015)
Where “and” joins values, the source holds several entries; their conditions need not be identical. Equal values may be shown once. In all, about 5,500 compounds went through this assay and about 2,000 (36%) were called active. About 18% were inconclusive and are not listed. Rule as the data show it: active = normalized growth mostly below about 0.91 (no sharp cut-off); inconclusive = no clear call, values can overlap the other calls; inactive = mostly above about 0.92. This is one part of the list.

Experiment: chemical genetic growth profiling, strain panel (AID 1159580);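 also: tested at 20 µM; growth read once vehicle control cultures reached saturation at 30 °C; 1 = growth at the plate median or of vehicle wells; lower values mean less growth of the strain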
Details: S. cerevisiae deletion strains, growth OD

Measured: normalized growth

C/C=C/c1ccc2c(c1)OCO2
inactive: locus YAL013W, strain DEP1, stronger effect = lower value 1.01 | locus YAL021C, strain ccr4, stronger effect = lower value 1.02 | locus YAL026C, strain drs2, stronger effect = lower value 1.02 | locus YAL030W, strain snc1, stronger effect = lower value 1.02 | locus YBL061C, strain skt5, stronger effect = lower value 1.02 | locus YBR009C, strain hhf1, stronger effect = lower value 1.02 | locus YBR021W, strain FUR4, stronger effect = lower value 1.02 | locus YBR023C, strain chs3, stronger effect = lower value 1.02 | locus YBR171W, strain sec66, stronger effect = lower value 1.03 | locus YBR229C, strain ROT2, stronger effect = lower value 1.01 | locus YBR231C, strain swc5, stronger effect = lower value 1.02 | locus YBR279W, strain paf1, stronger effect = lower value 1.02 | locus YCL011C, strain gbp2, stronger effect = lower value 1.01 | locus YCL016C, strain dcc1, stronger effect = lower value 1.02 | locus YCL029C, strain bik1, stronger effect = lower value 1.01 | locus YCL061C, strain MRC1, stronger effect = lower value 1 | locus YCL069W, strain vba3, stronger effect = lower value 1.02 | locus YCR088W, strain abp1, stronger effect = lower value 1.02 | locus YDL005C, strain med2, stronger effect = lower value 1.02 | locus YDL035C, strain GPR1, stronger effect = lower value 1.02 | locus YDL040C, strain nat1, stronger effect = lower value 1.02 | locus YDL074C, strain BRE1, stronger effect = lower value 1.07 | locus YDL101C, strain DUN1, stronger effect = lower value 1.02 | locus YDL134C, strain PPH21, stronger effect = lower value 1 | locus YDL185W, strain tfp1, stronger effect = lower value 0.998 | locus YDL192W, strain arf1, stronger effect = lower value 1.01 | locus YDR001C, strain nth1, stronger effect = lower value 1 | locus YDR069C, strain doa4, stronger effect = lower value 1.04 | locus YDR101C, strain arx1, stronger effect = lower value 1.04 | locus YDR137W, strain rgp1, stronger effect = lower value 0.994 | locus YDR150W, strain NUM1, stronger effect = lower value 1.01 | locus YDR159W, strain sac3, stronger effect = lower value 1.02 | locus YDR162C, strain NBP2, stronger effect = lower value 1 | locus YDR195W, strain ref2 0.988 | locus YDR297W, strain sur2, stronger effect = lower value 1.02 | locus YDR318W, strain mcm21, stronger effect = lower value 0.991 | locus YDR334W, strain swr1, stronger effect = lower value 1.02 | locus YDR335W, strain msn5, stronger effect = lower value 1.02 | locus YDR388W, stronger effect = lower value 1.01 | locus YDR392W, strain spt3, stronger effect = lower value 0.912 | locus YDR502C, strain sam2, stronger effect = lower value 1.01 | locus YEL003W, strain gim4, stronger effect = lower value 1.02 | locus YEL037C, strain rad23, stronger effect = lower value 1.01 | locus YEL061C, strain CIN8 (second series), stronger effect = lower value 1.01 | locus YEL061C, strain CIN8, stronger effect = lower value 1.01 | locus YER015W, strain faa2, stronger effect = lower value 1.01 | locus YER016W, strain bim1, stronger effect = lower value 1.02 | locus YER110C, stronger effect = lower value 1.01 | locus YER111C, strain swi4, stronger effect = lower value 1.01 | locus YER155C, strain BEM2 (second series), stronger effect = lower value 0.997 | locus YER155C, strain BEM2, stronger effect = lower value 1.01 | locus YER167W, strain BCK2, stronger effect = lower value 1.01 | locus YFR010W, strain ubp6, stronger effect = lower value 1.02 | locus YGL078C, strain dbp3, stronger effect = lower value 1.02 | locus YGL086W, strain mad1, stronger effect = lower value 1.05 | locus YGL167C, strain pmr1, stronger effect = lower value 1.02 | locus YGL173C, strain kem1, stronger effect = lower value 1.02 | locus YGL227W, strain vid30, stronger effect = lower value 1.02 | locus YGL240W, strain doc1, stronger effect = lower value 1.01 | locus YGL248W, strain PDE1, stronger effect = lower value 1.02 | locus YGL253W, strain hxk2, stronger effect = lower value 1.02 | locus YGR078C, strain PAC10, stronger effect = lower value 1.01 | locus YGR135W, strain pre9, stronger effect = lower value 1.01 | locus YGR252W, strain gcn5, stronger effect = lower value 0.972 | locus YHR013C, strain ard1, stronger effect = lower value 1.09 | locus YHR027C, strain rpn1, stronger effect = lower value 1.02 | locus YHR030C, strain SLT2, stronger effect = lower value 1.01 and 0.978 | locus YHR079C, strain IRE1 (second series), stronger effect = lower value 1 | locus YHR079C, strain IRE1, stronger effect = lower value 0.98 | locus YHR094C, strain hxt1, stronger effect = lower value 0.994 | locus YHR129C, strain ARP1, stronger effect = lower value 1.01 | locus YHR142W, strain chs7, stronger effect = lower value 1.03 | locus YHR200W, strain rpn10, stronger effect = lower value 1.01 | locus YIL066C, strain RNR3, stronger effect = lower value 1.02 | locus YIL073C, strain SPO22, stronger effect = lower value 1.06 | locus YIL125W, strain kgd1, stronger effect = lower value 1.01 | locus YIR030C, strain dcg1, stronger effect = lower value 0.998 | locus YJL092W, strain hpr5, stronger effect = lower value 1.01 | locus YJL095W, strain BCK1 (second series), stronger effect = lower value 1.02 | locus YJL095W, strain BCK1, stronger effect = lower value 1.02 and 0.98 | locus YJL115W, strain asf1, stronger effect = lower value 1.03 | locus YJL129C, strain trk1, stronger effect = lower value 1.03 | locus YJL134W, strain LCB3, stronger effect = lower value 1.01 | locus YJL154C, strain vps35, stronger effect = lower value 1 | locus YJL164C, strain tpk1, stronger effect = lower value 1.01 | locus YJL166W, strain qcr8, stronger effect = lower value 1.01 | locus YJL168C, strain set2, stronger effect = lower value 1.01 | locus YJL187C, strain SWE1 (second series), stronger effect = lower value 1.03 | locus YJL187C, strain SWE1, stronger effect = lower value 1.01 | locus YJR043C, strain POL32, stronger effect = lower value 1.02 | locus YJR066W, strain TOR1, stronger effect = lower value 0.948
